We go through 7 compounds from PubChem BioAssay (NCI).

Compounds without any hit were thinned out: in the full panel of roughly 83,000, 20% have a hit.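 Testing used 96-well plates and a 48-hour single-concentration exposure. Example: -40 means 40% of the starting cells died.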 A number with no mark means an inactive call. Active and inactive are the calls of the source. How the source made its calls: active means growth percent below 10; inactive means the rest.

What all share (experiment): NCI-60 one-dose screen, 48 h (100 = growth as untreated, 0 = no growth, -100 = all killed)
Holding throughout (details): 10 µM unless noted

The test system of assay [1] is DU-145 prostate.
Assay [2] deals with K-562 leukemia.
Assay [3] has as its system MALME-3M melanoma.
Assay [4] relates to MDA-MB-231 breast.
For assay [5], the system named is RXF 393 renal.
The subject of assay [6] is SF-268 CNS.
In assay [7] the test system is SF-295 CNS.
Assay [8] has as its system SF-539 CNS.
In assay [9] the test system is UACC-257 melanoma.
Assay [10] has as its system M14 melanoma.
Assay [11] concerns HCT-15 colon.
Assay [12] has as its system HT29 colon.
For assay [13], the system named is SNB-75 CNS.
Assay [14] deals with SNB-19 CNS.
In assay [15] the test system is U251 CNS.
Assay [16] has as its system PC-3 prostate.
Assay [17] has as its system SK-MEL-5 melanoma.
In assay [18] the test system is UACC-62 melanoma.
The test system of assay [19] is LOX IMVI melanoma.
Assay [20] relates to SK-MEL-28 melanoma.

As to `CC(C)=CC/C=C(/C)[C@H]1CC[C@]2(C)[C@@H]1CC[C@@H]1[C@@]3(C)CCC(=O)NC(C)(C)[C@@H]3CC[C@]12C`, the growth is 12.2% [100 µM] in [1]; 6.71% [100 µM] (active) in assay [2]; -85.2% [100 µM] (active) in [3]; -35.9% [100 µM] (active) in assay [4]; -72.3% [100 µM] (active) in [5]; 10.9% [100 µM] in assay [6]. Further, the growth in assay [7] is -22.5% [100 µM] (active); in [8], -92.2% [100 µM] (active); in [9], 14.8% [100 µM]; in assay [10], 15.7% [100 µM]; in assay [11] it was 11.7% [100 µM]; in [12], -0.044% [100 µM] (active). The growth in assay [13] was 19.7% [100 µM]; in [14] it was 24.9% [100 µM]; in assay [15] it was -67% [100 µM] (active); in assay [16] it was 16.5% [100 µM]; in [17], -93.5% [100 µM] (active); in assay [18] it was -24.4% [100 µM] (active). For the same compound, the growth in assay [19] is -90.1% [100 µM] (active); in assay [20], -77.3% [100 µM] (active).

For the compound `CCOc1ccccc1/C=N\Nc1ccc(S(=O)(=O)c2ccc(N/N=C/c3ccccc3OCC)cc2)cc1`, the growth in assay [1] was 109%; in assay [2], 87.9%; in assay [3] it was 98%; in [4], 87.8%; in assay [5], 112%; in [6] it was 88.3%. Further, the growth in [7] was 92.9%; in [8], 90.8%; in assay [9], 100%; in assay [10], 96.9%; in assay [11] it was 82.9%; in assay [12], 108%. The growth in assay [13] was 80.8%; in assay [14], 93.5%; in [15], 94.8%; in [16], 87%; in [17], 100%; in assay [18], 85%. For the same compound, the growth was 92.5% in assay [19] and 100% in [20].

Consider `CSc1nc2sc3cc(Cl)c(Cl)cc3n2c(=N)c1C#N`, for which the growth in [1] is 107%; in assay [2], 116%; in assay [3] it was 101%; in assay [4], 83.7%; in assay [5], 149%; in [6], 104%. For the same compound, the growth in [7] is 99%; in assay [8] it was 91.3%; in [9], 99.8%; in [10], 94.3%; in assay [11] it was 104%; in assay [12] it was 94.6%. The growth was 69.2% in assay [13]; 100% in assay [14]; 105% in [15]; 97.6% in [16]; 86.4% in assay [17]; 82.2% in [18]. Further, the figures for the growth in [19] and in assay [20] were 94.5% and 108%, respectively.

As to `C#CC(OC(=O)N(C)C)(c1ccccc1)c1ccc(F)cc1` (stereo not given), the growth in assay [1] was 105%; in assay [2], 120%; in assay [3], 142%; in [4] it was 101%; in [5] it was 87.7%; in assay [6], 91.1%. Also, the growth in assay [7] was 115%; in assay [8] it was 107%; in [9] it was 87.8%; in assay [10] it was 129%; in [11], 94.8%; in assay [12] it was 116%. The growth in [13] was 93%; in assay [14], 120%; in assay [15], 94.8%; in [16] it was 102%; in [17], 112%; in [18], 86.2%. Also, the growth in assay [19] was 78.3%; in [20], 96.5%.

For the compound `C#CCOc1ccc(C2=NN(CC3CC3)C3N=C(Cl)c4ncn(CC5CC5)c4N23)cc1OCC#C` (stereo not given), the growth in assay [1] is 69%; in [2], 48.6%; in [3], 83.5%; in [4], 87.5%; in assay [5] it was 51.2%; in assay [6], 96.8%. For the same compound, the growth in [7] was 88%; in assay [8], 90%; in [9], 98.8%; in assay [10] it was 74.3%; in [11], 69.5%; in assay [12], 84.3%. Besides, the growth in assay [13] was 84.6%; in assay [14], 98.7%; in [15], 70.5%; in [16], 63.7%; in [17], 60.9%; in assay [18], 59.7%. The growth is 68.4% in assay [19] and 93.6% in [20].

In the case of `CC/C=C(\C)C(CCC)(CN=O)C(=O)OCC` (stereo not given), the growth was 111% in assay [1]; 114% in [2]; 105% in assay [3]; 94.8% in [4]; 123% in [5]; 105% in assay [6]. The growth in [7] was 112%; in assay [8], 98.9%; in assay [9], 85.8%; in assay [10], 99.3%; in assay [11] it was 99.6%; in assay [12] it was 106%. Besides, the growth in [13] is 81.9%; in assay [14], 105%; in assay [15] it was 99.3%; in assay [16], 98.3%; in assay [17], 111%; in assay [18] it was 110%. Further, the results for the growth in assay [19] and in assay [20] were 99.7% and 116%, respectively.

`COc1cc(C)cc2oc3oc(=O)c(C(=O)c4cc5cc(Br)ccc5o4)cc3c(=O)c12`: the growth in assay [1] was 113%; in [2], 103%; in assay [3], 98.8%; in [4] it was 105%; in assay [5], 116%; in assay [6], 95%. The growth in [7] was 103%; in assay [8], 96.8%; in assay [9] it was 105%; in assay [10], 100%; in [11] it was 103%; in [12] it was 110%. Further, the growth in assay [13] was 86.6%; in assay [14], 100%; in assay [15], 102%; in [16], 102%; in [17], 102%; in assay [18] it was 99.9%. Besides, the growth in assay [19] is 97.4%; in [20], 106%.
